Source: PubChem BioAssay AID686979 (National Center for Advancing Translational Sciences (NCATS), 2013)
Among all 420,000 compounds or so, about 50,000 (12%) were called active. Where a call stands in place of a potency, no number is given. Not shown: some 26% with an inconclusive outcome. The call rests on the fitted dose curve; in most records, active means well fitted inhibition curve with a large enough effect; inconclusive means small, poorly fitted or top-dose-only effect; inactive means flat fitted curve, though single readings scatter. For the sample, actives were picked, then their nearest neighbours and some compounds at random.

Test: qHTS for Inhibitors of human tyrosyl-DNA phosphodiesterase 1 (TDP1): qHTS in cells in presence of CPT; further: nearly all actives have a fitted effect of over 55% in size
Settings: chicken DT40 Tdp1-/-;hTDP1 cells + 20 nM CPT, ATP luminescence, 48 h; series mostly up to 46.2 µM
In short: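 Cell growth measured by CellTiter-Glo luminescence after a minimum 48 h, 37 C compound exposure with 20 nM CPT in Tdp1-knockout DT40 cells stably expressing hTDP1, seeded 400/well; qHTS titration format.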
Potency means the concentration at half of the fitted maximal effect.

Structure (SMILES) | Potency
CC(=O)Nc1cccc(-c2cnc3ccccc3n2)c1 | inactive
CCc1ccc(C(=O)NN=C2CCCCCC2)s1 | inactive
CO/N=C(\C(=O)N[C@@H]1C(=O)N2C(C(=O)O)=C(COC(C)=O)CS[C@H]12)c1csc(N)n1 (stereo in doubt) | inactive
CCOC(=O)C(C)Sc1nc2ccccc2c(=O)n1CC1CCCCC1 (stereo not drawn) | 12.6 µM (active)
O=C(NC1CCCC1)C(c1ccccn1)N(C(=O)c1csnn1)C1CCCC1 (stereo not drawn) | inactive
Cc1c(C(=O)N(C)C)sc2c1c(=O)n(-c1ccc(F)cc1)c(=O)n2CC(=O)N(C)c1ccccc1 | inactive
Nc1nc(O)c(CC(=O)O)s1 | inactive
CC(C=Cc1ccccc1)=NNS(=O)(=O)c1ccc([N+](=O)[O-])cc1 | inactive
COc1ccc(NC(=O)CN2C(=O)CSC2=O)cc1 | inactive
COc1ccc(OC)c(/C=N/NC(=O)c2ccc[n+](CC(=O)c3ccccc3)c2)c1 | inactive
Cc1cccc(NS(=O)(=O)c2ccc([N+](=O)[O-])cc2)n1 | inactive
COc1ccc(-c2nnc(SCC(=O)Nc3ccccc3C)o2)cc1OC | inactive
Brc1nc2ncnc(NCc3ccco3)c2[nH]1 | inactive
COc1ccccc1NC(=O)CSC1=Nc2ccccc2C2=NC(CC(=O)NCc3cccs3)C(=O)N12 (stereo not drawn) | 20.6 µM (active)
CCOc1ccc(C(=O)COC(=O)c2ccc(-n3cnnn3)cc2)cc1 | inactive
C=CCN1C(=O)C(O)(CC(=O)c2ccc(Cl)cc2)c2ccccc21 (stereo not drawn) | 18.4 µM (active)
O=C(C=CC(=O)Nc1ccc(F)cc1F)Nc1ccc(F)cc1F | inactive
CC(C)[C@H]1CC[C@@H](C)C[C@H]1O | inactive
COc1ccc(Cn2c(=O)cc(C)[nH]c2=S)cc1 | inactive
Cc1ccc(Cn2c(=O)n(-c3ccc(C)cc3)c(=O)c3c2c2cc(C)ccc2n3C)cc1 | inactive
O=C(/C=C/c1c(F)cccc1Cl)Nc1nn[nH]n1 | inactive
COc1ccc(C(=O)OCC(=O)N2CC(=O)Nc3ccccc32)cc1Br | inactive
COc1ccc(N2CCN(C(=O)CSCc3nc(-c4ccccc4Cl)oc3C)CC2)cc1 | 14.6 µM (active)
Cc1ccc(C2=CSC3=NS(=O)(=O)CCN23)cc1C | inactive
CC[C@@H](C)[C@@H](C(=O)N1CCN(C(=O)OC(C)(C)C)CC1)n1cc(CCC(=O)O)nn1 | inactive
O=C(NC1CCN(Cc2ccccc2)CC1)c1cc(Br)c(Br)[nH]1 | 18.4 µM (active)
COc1ccc(/C=C2\CCc3ccccc3C2=O)c(OC)c1OC | 23.1 µM (active)
O=C(NCc1ccccn1)c1c(O)c2c([nH]c1=O)CCCC2 | inactive
